Experimental findings from PubChem BioAssay AID1851 (National Center for Advancing Translational Sciences (NCATS), 2009) are described below.

Each structure is given as a SMILES string. Several values for one entry are separate records, joined by “and”; a condition that tells them apart may be missing. Equal values may be shown once. About 5,700 (36%) of roughly 16,000 compounds were called active. Another 24% or so got no clear call; they are omitted. Calls follow the shape of the dose curve; as a rule, active = well fitted curve in the direction sought with a large enough effect; inconclusive = small, poorly fitted or top-dose-only effect, or effect the other way; inactive = no such curve, though single readings can be large or run the other way. Some of the results follow.
% is scaled to controls: 0 for no effect and ±100 for the full control effect.

The target of the test is Cytochrome P450 1A2 (Homo sapiens) (UniProt P05177). The experiment in a line: Cytochrome panel assay with activity outcomes. To be noted: recombinant CYP, pro-luciferin dealkylation, luminescence, p450-cyp1a2; series mostly up to 57.1 µM.
Sequence of Cytochrome P450 1A2 (Homo sapiens) (P05177 whole entry, looked up): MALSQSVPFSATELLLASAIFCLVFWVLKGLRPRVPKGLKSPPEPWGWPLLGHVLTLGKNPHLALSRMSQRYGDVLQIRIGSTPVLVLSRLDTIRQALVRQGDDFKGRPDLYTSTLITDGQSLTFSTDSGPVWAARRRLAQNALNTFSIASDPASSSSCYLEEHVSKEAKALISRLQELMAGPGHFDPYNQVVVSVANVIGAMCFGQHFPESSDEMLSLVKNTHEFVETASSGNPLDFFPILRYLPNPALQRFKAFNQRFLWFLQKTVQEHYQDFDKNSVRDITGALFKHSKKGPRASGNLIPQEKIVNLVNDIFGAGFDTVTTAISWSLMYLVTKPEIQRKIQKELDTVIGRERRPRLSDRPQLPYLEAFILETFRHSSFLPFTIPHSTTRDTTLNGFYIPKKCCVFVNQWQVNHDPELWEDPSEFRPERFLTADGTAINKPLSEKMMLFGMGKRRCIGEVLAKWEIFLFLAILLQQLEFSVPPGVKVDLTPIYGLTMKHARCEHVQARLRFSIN
Broadly, the AC50 is the midpoint of the concentration-response curve, whichever way the signal moves. Regarding `COc1ncc2nc(-c3cccs3)c(=O)n(CCc3ccccc3)c2n1`, the AC50 is 1260 nM (active). With `NCCS`, the AC50 result was “inactive”. As for `COc1ccc(O[C@H]2C=C[C@@H](c3ccccc3)O[C@@H]2CO/N=C(\C)CCN2CCCc3nc(C)c(C)cc32)cc1`, the activity, negative = inhibition is -4.49% [at 11.4 µM] (inactive).

Turning to `Cc1c2c(nc3ccccc13)-c1cccc(=O)n1C2`, the AC50 is 100 nM (active).

For `O=S(=O)(c1ccccc1)c1cnn2c(C(F)(F)F)cc(-c3ccccc3)nc12`, the AC50 result is “inactive”. `CC1(C)CC(=O)C2=C(C1)Nc1cc3c(cc1C2c1ccc(F)cc1)OCO3` (configuration not stated): the AC50 was 6310 nM (active). Take `CC1(C)S[C@@H]2[C@H](NC(=O)[C@@H](N)c3ccccc3)C(=O)N2[C@H]1C(=O)O[C@H]1OC(=O)c2ccccc21`: the AC50 entry was “inactive”. The same measure, in the same setting: to `Cc1ccccc1CS(=O)(=O)Cc1ccc(C(=O)NCc2cccnc2)o1` belongs 10000 nM (active). As for `COc1ccc([N+](=O)[O-])cc1NC1C2CC3CC(C2)CC1C3` (configuration not stated), the AC50 entry was “inactive”. As for `O=C(CSc1nnc(-c2ccco2)n1-c1ccccc1)NCc1ccco1`, the AC50 entry was “inactive”. As to `CS(=O)(=O)N1CCC2(CCN(C(c3ccccc3)c3ccccc3)CC2)CC1`, the AC50 result is “inactive”.

For the compound `COc1ccccc1-c1nccc(-n2ccnc2)n1`, the AC50 is 158 nM (active).

As for `O=c1c(O)c(-c2cc(O)c(O)c(O)c2)oc2cc(O)cc(O)c12`, the concentration at half-maximal activity (AC50) was 5010 nM (active). On the same count and under the same terms, in the case of `CCCn1nc2cc(C(=O)NCc3ccccc3OC)ccc2c1OCC` it was “inactive”. On the same count and under the same terms, to `COc1ccc2cc3cc(C(=O)NCCN4CCN(c5ccccc5F)CC4)oc3nc2c1` belongs 15800 nM (active); to `CC(C)CN1CCC2(CC1)CCN(C(=O)c1cccn1C)CC2`, “inactive”; to `Clc1ccccc1-c1nccc(-n2ccnc2)n1`, 158 nM (active).

With `CCOc1ccc(OCc2ccc(C(=O)NCc3cccnc3)o2)cc1`, the AC50 was 8910 nM (active). Consider `Cc1ccccc1C(=O)Nc1cccc(NC(=S)NC(=O)c2cccs2)c1`, for which the AC50 is 3160 nM (active).

`CCC(=O)Nc1cccc(C(=O)/C=C/c2ccccc2)c1`: the AC50 was 1000 nM (active). The same measure, in the same setting: in the case of `COc1ccccc1CN1CCC2(CC1)CCN(S(=O)(=O)c1ccccc1)CC2` it was “inactive”; in that of `Cc1cnc(CNc2nc(-c3ccc4c(c3)OCO4)nc3ccccc23)cn1`, 2000 nM (active); in that of `CCOC(=O)c1ccc(S(=O)(=O)Nc2ccc3cn[nH]c3c2)cc1`, 5010 nM (active). On the same count and under the same terms, in the case of `O=C(Nc1ccc(S(=O)(=O)N2CCOCC2)cc1)c1ccc(CN2CCc3ccccc3C2)cc1` it was “inactive”; in that of `C#CCCCC(=S)Nc1ccccc1`, 12600 nM (active); in that of `CCOC(=O)C1(S(=O)(=O)c2ccccc2)CCN(Cc2ccccc2)CC1`, “inactive”. The same measure, in the same setting: in the case of `N#C/C(=C\c1cc(Cl)cc(Cl)c1O)C(=O)NC1CCCCC1` it was 5010 nM (active).

With `CC(C)NC(=O)c1ccc2c(=O)n(Cc3ccco3)c(=S)[nH]c2c1`, the AC50 is 15800 nM (active). On to `CO[C@H]1OC[C@@]2(C)[C@@H]3C4=C(CN2C(=O)OC(C)(C)C)[C@H](C)[C@H](CO)[C@H](CO)[C@H]4CC[C@H]13`, for which the AC50 result was “inactive”. Still for that read-out and setting: in the case of `CCOc1ccc(NC(=O)CN2CCN(S(=O)(=O)c3ccc(Cl)cc3)CC2)cc1` it was 25100 nM (active); in that of `N#C/C(=C\c1ccc(O)c(O)c1)C(=O)Nc1ccccc1`, 501 nM (active).

On to `N#Cc1ccc(CN2CCCC3(CCN(C(=O)c4cccc(F)c4)CC3)C2)cc1`, for which the AC50 result was “inactive”. As to `CCOC(=O)c1cnn(-c2nc(-c3cccc(F)c3)cs2)c1C(F)(F)F`, the AC50 is 2240 nM (active). Consider `CCCCCCCCCCC/C=C\C(C)(C)/C=C\CCCC(=O)O`, for which the half-maximal activity concentration (AC50) is 39800 nM (active). As to `O=C(Nc1ccc(-n2nncc2-c2ccco2)cc1)c1cc2ccccc2oc1=O`, the AC50 entry is “inactive”. As to `COc1ccccc1-c1ccc2ncnc(NCCN3CCOCC3)c2c1`, the AC50 was 15800 nM (active). On to `COc1ccccc1NC(=O)C(C/C=C(\C)Cl)C(C)=O` (configuration not stated), for which the AC50 was 12600 nM (active). Same read-out and setting: to `COCC(=O)N1CCC2(CCCN(Cc3nccs3)C2)CC1` belongs “inactive”; to `Cc1ccc(NC(=O)CN2C(=O)S/C(=C\c3cccn3C)C2=O)cc1`, “inactive”; to `COc1ccc(CCNC(=O)c2ccc3c(=O)n(Cc4ccco4)c(=S)[nH]c3c2)cc1OC`, 25100 nM (active). Turning to `CC1(C)O[C@H]2[C@@H](O1)[C@@H](On1nnc3ccc(Cl)cc31)O[C@@H]2[C@@H]1COC(C)(C)O1`, the activity, negative = inhibition was -10.9% [at 2.29 µM] (inactive). In the case of `CNc1nc(-c2ccccc2OC)nc2ccccc12`, the AC50 is 398 nM (active). Regarding `O=C(Nc1cccc(-c2nc3ncccc3o2)c1)c1sc2ccccc2c1Cl`, the AC50 was 708 nM (active). As to `COC(=O)[C@@H]1CC[C@H](C)[C@@H](c2ccc(C)cc2)N1C(=O)c1ccc(/C=N\OC[C@@H](C)[C@H](OCc2ccccc2)C(C)C)cc1`, the activity, negative = inhibition is -8.55% [at 11.4 µM] (inactive). Turning to `CCCCCCCCCCCCCCCCCC(=O)O[C@H](CC(=O)O)C[N+](C)(C)C`, the AC50 entry was “inactive”. `CCCCOC(=O)c1ccc(O)cc1`: the AC50 was 79.4 nM (active). Same read-out and setting: in the case of `COc1ccccc1/C=C/C(=O)c1c2c(c(C)[nH]c1=O)CCCC2` it was 12600 nM (active); in that of `Cc1ccc(S(=O)(=O)/C(C#N)=C/c2c(N3CC(C)OC(C)C3)nc3ccccn3c2=O)cc1` (configuration not stated), “inactive”. Same read-out and setting: to `O=C(Nc1cccc(F)c1)N1CCCC2(CCN(S(=O)(=O)c3ccccc3)CC2)C1` belongs “inactive”.

On to `c1ccc(CNc2ncncc2-c2ccc3c(c2)OCO3)cc1`, for which the AC50 is 126 nM (active). Same read-out and setting: to `N#Cc1cccc(NC(=O)N2CCC3(CC2)CCN(C(=O)c2cccc(F)c2)CC3)c1` belongs “inactive”. Turning to `O=C(NCCNc1ccc([N+](=O)[O-])cc1)c1ccccc1Br`, the AC50 entry is “inactive”. `NC1=C2NC=N[C@@H]2N(C/C=C\c2ccccc2)C=N1`: the activity, negative = inhibition is -12.4% [at 2.29 µM] (inactive). `O=C(c1ccccc1)c1cc(F)c(N2CCOCC2)cc1Cl`: the AC50 is 11200 nM (active). Still for that read-out and setting: in the case of `CC(C)NC[C@H](O)c1cc(O)cc(O)c1` it was “inactive”.

With `C[C@H](O)C(=O)Nc1c(I)c(C(=O)NC(CO)CO)c(I)c(C(=O)NC(CO)CO)c1I`, the activity, negative = inhibition is 0.269% [at 25.6 µM] (inactive). Turning to `Cn1ncc2c(Nc3cccc(C(=O)O)c3)ncnc21`, the AC50 result is “inactive”. On to `Fc1ccc(-c2cn3cc(C(F)(F)F)cc(Cl)c3n2)cc1`, for which the AC50 is 891 nM (active). The same measure, in the same setting: to `Cc1cc(NCCO)c2ccccc2n1` belongs “inactive”. As to `CO[C@@H]1COC(=O)[C@H](Cc2ccccc2)NC(=O)C/C=C\[C@@H](C)[C@H](OC)COC(=O)[C@@H](C)NC(=O)C/C=C\[C@H]1C`, the activity, negative = inhibition was -3.56% [at 11.4 µM] (inactive) and 1.16% [at 11.4 µM] (inactive). Regarding `CC(=O)O[C@]1(C(C)=O)CC[C@@H]2[C@@H]3C=C(Cl)C4=CC(=O)[C@H]5C[C@@H]5[C@]4(C)[C@H]3CC[C@]21C`, the AC50 result was “inactive”.

`CN(C)CCC[C@@]1(c2ccc(F)cc2)OCc2cc(C#N)ccc21`: the AC50 result is “inactive”.
